Calls of active or inactive are those of the source.
Columns and labels:
[1] = system: Plasmodium falciparum Sir2 (PF13_0152, Sir2A); test: Plasmodium falciparum Sir2A binding compounds – biochemical, small-molecule microarray, 635 nm fluorescence, primary screen (AID 1098); conditions: fluorescence 635 nm, higher = more signal;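 also: score merges spot fluorescence intensity with its signal-to-noise ratio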
[2] = probe aDKK1 binding to arrayed compounds – biochemical, biotinylated probe, 635/667 nm fluorescence, primary screen (AID 1099); conditions: small-molecule microarray, higher = more signal;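 also: score merges 667nm spot fluorescence with signal to noise across triplicate slides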
[3] = probe aCHRDL2 binding to arrayed compounds – biochemical, biotinylated probe, 635/667 nm fluorescence, primary screen (AID 1100); conditions: small-molecule microarray, higher = more signal
[4] = change in splice reporter luminescence, either direction, cell-based, HEK293, spliceosome inhibition project, primary screen (AID 1101); conditions: HEK293 splicing luciferase reporter, 24 h, higher = more signal, called active from +8 up or from −8 down;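 also: HEK293 cells carrying a splicing-competent luciferase reporter gene; test concentration not given here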
[5] = target: Fibroblast growth factor 10 (Homo sapiens) (UniProt O15520); test: compounds binding fibroblast growth factor 10 – biochemical, small-molecule microarray, 635 nm fluorescence, primary screen (AID 1102); conditions: FGF10 binding, fluorescence 635 nm, higher = more signal
Chain of Fibroblast growth factor 10 (Homo sapiens) (O15520 whole entry, looked up): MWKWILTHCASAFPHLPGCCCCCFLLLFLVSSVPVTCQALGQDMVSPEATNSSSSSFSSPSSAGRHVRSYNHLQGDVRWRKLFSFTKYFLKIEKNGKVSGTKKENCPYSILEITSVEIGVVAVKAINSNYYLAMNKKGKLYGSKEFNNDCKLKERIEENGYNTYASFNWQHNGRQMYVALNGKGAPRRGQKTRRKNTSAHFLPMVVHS

[6] = system: glycogen synthase kinase-3 (GSK3A per assay name; protocol says GSK3B); test: compounds binding glycogen synthase kinase-3 – biochemical, small-molecule microarray, 635 nm fluorescence, GSK3A, primary screen (AID 1103); conditions: fluorescence 635 nm, higher = more signal; also: the record names both GSK3A and GSK3B
[7] = target: Epidermal growth factor receptor (Homo sapiens) (UniProt P00533); test: compounds binding epidermal growth factor receptor – biochemical, small-molecule microarray, 635 nm fluorescence, primary screen (AID 1104); conditions: EGFR binding, higher = more signal;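 also: score merges 667 nm emission intensity with spot signal to noise over triplicate slides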
Chain of Epidermal growth factor receptor (Homo sapiens) (P00533 whole entry, looked up): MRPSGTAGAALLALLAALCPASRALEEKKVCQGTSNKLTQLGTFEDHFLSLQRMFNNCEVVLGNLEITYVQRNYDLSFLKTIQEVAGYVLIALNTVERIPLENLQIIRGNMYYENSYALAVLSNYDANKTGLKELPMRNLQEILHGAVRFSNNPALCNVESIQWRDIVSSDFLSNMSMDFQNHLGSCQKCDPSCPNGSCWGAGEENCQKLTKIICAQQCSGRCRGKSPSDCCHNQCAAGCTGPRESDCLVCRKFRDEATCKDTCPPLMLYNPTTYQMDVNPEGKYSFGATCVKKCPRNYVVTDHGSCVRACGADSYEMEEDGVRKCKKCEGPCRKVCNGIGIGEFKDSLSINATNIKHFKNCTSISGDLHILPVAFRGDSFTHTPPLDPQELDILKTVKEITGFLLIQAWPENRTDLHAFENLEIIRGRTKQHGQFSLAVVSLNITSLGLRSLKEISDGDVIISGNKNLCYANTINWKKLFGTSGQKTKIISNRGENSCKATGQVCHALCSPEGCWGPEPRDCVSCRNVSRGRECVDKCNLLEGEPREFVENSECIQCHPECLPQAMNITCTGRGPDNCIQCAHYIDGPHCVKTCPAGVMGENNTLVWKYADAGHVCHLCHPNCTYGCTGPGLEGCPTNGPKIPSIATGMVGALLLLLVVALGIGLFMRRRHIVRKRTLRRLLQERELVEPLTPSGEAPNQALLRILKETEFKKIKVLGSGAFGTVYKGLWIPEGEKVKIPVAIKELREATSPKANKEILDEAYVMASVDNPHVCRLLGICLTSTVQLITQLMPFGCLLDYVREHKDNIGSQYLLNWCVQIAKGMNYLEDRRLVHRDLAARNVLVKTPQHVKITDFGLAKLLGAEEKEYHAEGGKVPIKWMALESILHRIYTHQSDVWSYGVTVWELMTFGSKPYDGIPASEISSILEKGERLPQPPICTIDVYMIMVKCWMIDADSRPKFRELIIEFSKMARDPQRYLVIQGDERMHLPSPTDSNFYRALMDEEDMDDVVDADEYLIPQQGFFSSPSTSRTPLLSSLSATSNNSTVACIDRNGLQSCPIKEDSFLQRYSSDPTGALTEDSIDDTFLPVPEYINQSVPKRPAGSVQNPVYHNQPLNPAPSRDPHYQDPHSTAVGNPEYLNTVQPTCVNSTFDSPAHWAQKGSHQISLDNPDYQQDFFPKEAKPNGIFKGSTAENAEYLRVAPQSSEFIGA

[8] = target: Follistatin-related protein 3 (Homo sapiens) (UniProt O95633); test: compounds binding follistatin-related protein 3 – biochemical, small-molecule microarray, 635 nm fluorescence, primary screen (AID 1105); conditions: FSTL3 binding, higher = more signal;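 also: score merges emission near 667 nm and signal to noise per printed spot across three slides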
Chain of Follistatin-related protein 3 (Homo sapiens) (O95633 whole entry, looked up): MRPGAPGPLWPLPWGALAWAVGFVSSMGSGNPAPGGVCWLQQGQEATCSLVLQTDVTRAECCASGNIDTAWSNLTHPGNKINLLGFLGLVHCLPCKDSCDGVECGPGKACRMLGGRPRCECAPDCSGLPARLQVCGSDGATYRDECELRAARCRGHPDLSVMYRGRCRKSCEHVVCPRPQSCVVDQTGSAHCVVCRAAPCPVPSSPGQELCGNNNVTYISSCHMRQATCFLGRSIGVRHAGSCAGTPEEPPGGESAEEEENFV

[9] = target: Dickkopf-related protein 1 (Homo sapiens) (UniProt O94907); test: small molecules binding DKK1 protein – biochemical, small-molecule microarray, 635 nm fluorescence scan, primary screen (AID 1106); conditions: higher = more signal;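 also: score merges emission near 667 nm with signal to noise over three replicate slides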
Chain of Dickkopf-related protein 1 (Homo sapiens) (O94907 whole entry, looked up): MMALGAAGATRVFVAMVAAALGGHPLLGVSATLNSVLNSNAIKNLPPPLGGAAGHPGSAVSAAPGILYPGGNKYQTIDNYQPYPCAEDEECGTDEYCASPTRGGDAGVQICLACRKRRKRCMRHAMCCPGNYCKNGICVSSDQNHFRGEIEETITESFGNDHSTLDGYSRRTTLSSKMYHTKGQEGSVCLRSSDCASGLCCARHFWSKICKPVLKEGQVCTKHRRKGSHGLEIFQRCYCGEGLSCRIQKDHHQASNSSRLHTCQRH

[10] = system: Inhibin beta A chain (activin A); test: small molecules binding activin A – biochemical, small-molecule microarray, 635 nm fluorescence scan, primary screen (AID 1107); conditions: INHBA, higher = more signal;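 also: mouse activin A protein probed at 4.33 µg/mL on printed slides; score merges bound-protein fluorescence near 667 nm with spot signal-to-noise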
[11] = system: Human papillomavirus type 1a protein E7 (residues 44-93); test: small molecules binding HPV E7 44-93 – biochemical, small-molecule microarray, residues 44-93, 635 nm fluorescence, primary screen (AID 1108); conditions: fluorescence 635 nm, higher = more signal;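 also: E7 fragment applied at 1 µg/mL in TBST for 1 h at 4 C; score combines spot fluorescence with its signal to noise ratio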
[12] = hepatitis C replication reporter changes, two-sided – Huh7 cells, luciferase reporter, HCV replication inhibitor project, primary screen (AID 1109); conditions: Huh7 HCV replicon luciferase reporter, 48 h; higher = more signal;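 also: huh7 hepatoma cells harbouring a luciferase neomycin HCV replicon reporter; luciferase luminescence as measure of HCV replicon replication; test concentration not given here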
[13] = target: Left-right determination factor 2 (Homo sapiens) (UniProt O00292); test: small molecules binding LEFTY2 protein – biochemical, small-molecule microarray, 635 nm fluorescence scan, primary screen (AID 1110); conditions: higher = more signal
Chain of Left-right determination factor 2 (Homo sapiens) (O00292 whole entry, looked up): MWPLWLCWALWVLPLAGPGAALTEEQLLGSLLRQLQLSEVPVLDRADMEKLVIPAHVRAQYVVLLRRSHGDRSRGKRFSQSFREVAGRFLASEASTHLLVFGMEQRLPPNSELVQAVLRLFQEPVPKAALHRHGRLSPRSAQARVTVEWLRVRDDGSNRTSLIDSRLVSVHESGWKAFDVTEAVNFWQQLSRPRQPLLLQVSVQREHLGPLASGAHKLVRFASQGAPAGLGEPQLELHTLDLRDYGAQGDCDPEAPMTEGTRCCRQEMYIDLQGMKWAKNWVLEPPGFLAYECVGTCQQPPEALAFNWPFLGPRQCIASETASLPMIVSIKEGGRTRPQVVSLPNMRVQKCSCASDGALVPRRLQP

[14] = target: Calmodulin-1 (Homo sapiens) (UniProt P0DP23); test: small molecules binding calmodulin-1 with EGTA – biochemical, small-molecule microarray, Cy5-labelled CALM1, profiling panel (AID 1111); conditions: Cy5-CALM1 binding fluorescence, higher = more signal;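 also: labelled calmodulin applied in Tris saline Tween buffer holding calcium plus EGTA and DTT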
[15] = target: Calmodulin-1 (Homo sapiens) (UniProt P0DP23); test: small molecules binding Ca-loaded calmodulin-1 – biochemical, small-molecule microarray, Cy5-labelled CALM1, plus calcium, artefact control for SMM control-protein annotation, profiling panel (AID 1112); conditions: Cy5-CALM1 binding fluorescence, higher = more signal;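 also: score merges spot fluorescence with signal to noise from triplicate slides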
[16] = probe aWnt5a binding to arrayed compounds – biochemical, biotinylated probe, 635/667 nm fluorescence, primary screen (AID 1113); conditions: small-molecule microarray, higher = more signal;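 also: score merges 667 nm fluorescence intensity with signal-to-noise per printed feature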
[17] = probe aShh binding to arrayed compounds – biochemical, biotinylated probe, 635/667 nm fluorescence, primary screen (AID 1114); conditions: small-molecule microarray, higher = more signal;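 also: probe is biotin-labelled aShh protein from a stem cell growth factor screen; measures binding of labelled protein to compounds printed on the slide; score merges feature fluorescence at 667 nm with signal-to-noise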
[18] = probe aNog binding to arrayed compounds – biochemical, biotinylated probe, 635/667 nm fluorescence, primary screen (AID 1115); conditions: small-molecule microarray, higher = more signal;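 also: probe is biotinylated aNog protein used at 0.15 µg/mL for 1 h at 4 C; z-score combines 667 nm fluorescence of each spot with its signal to noise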
[19] = target: Torsin-1A-interacting protein 1 (Homo sapiens) (UniProt Q5JTV8); test: compound microarray binding of lysate hLAP1 – cell lysate, small-molecule microarray, COS7 lysate, 635/667 nm fluorescence, primary screen (AID 1116); conditions: 635 nm fluorescence, higher = more signal
Chain of Torsin-1A-interacting protein 1 (Homo sapiens) (Q5JTV8 whole entry, looked up): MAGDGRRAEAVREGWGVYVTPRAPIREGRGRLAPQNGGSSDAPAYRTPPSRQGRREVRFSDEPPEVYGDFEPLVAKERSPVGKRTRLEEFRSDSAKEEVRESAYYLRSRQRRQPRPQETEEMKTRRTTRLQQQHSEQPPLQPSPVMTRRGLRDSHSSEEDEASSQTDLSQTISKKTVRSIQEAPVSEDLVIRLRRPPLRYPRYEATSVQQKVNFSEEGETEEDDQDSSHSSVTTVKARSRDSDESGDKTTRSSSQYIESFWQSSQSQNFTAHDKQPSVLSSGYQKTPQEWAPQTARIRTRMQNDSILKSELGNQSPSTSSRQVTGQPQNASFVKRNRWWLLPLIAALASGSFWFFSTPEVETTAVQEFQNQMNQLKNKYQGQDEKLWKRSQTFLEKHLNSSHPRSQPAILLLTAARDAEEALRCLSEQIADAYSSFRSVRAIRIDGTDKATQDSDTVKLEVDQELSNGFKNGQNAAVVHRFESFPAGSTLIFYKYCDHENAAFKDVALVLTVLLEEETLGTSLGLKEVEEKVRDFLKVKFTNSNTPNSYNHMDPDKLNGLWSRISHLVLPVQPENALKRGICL

[20] = target: Alpha-bungarotoxin (Bungarus multicinctus) (UniProt P60615); test: compounds binding labelled alpha-BTX control protein – biochemical, small-molecule microarray, Alexa647 label, 635/667 nm fluorescence, artefact control for SMM control protein annotation, profiling panel (AID 1117); conditions: alpha-BTX-A647 binding fluorescence, higher = more signal
Chain of Alpha-bungarotoxin (Bungarus multicinctus) (P60615 whole entry, looked up): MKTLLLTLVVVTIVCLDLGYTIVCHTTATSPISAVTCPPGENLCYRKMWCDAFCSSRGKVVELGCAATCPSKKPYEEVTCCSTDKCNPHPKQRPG

Compound	composite z-score [1]	composite z-score [2]	composite z-score [3]	z-score [4]	composite z-score [5]	composite z-score [6]	composite z-score [7]	composite z-score [8]	composite z-score [9]	composite z-score [10]	composite z-score [11]	z-score [12]	composite z-score [13]	composite z-score [14]	composite z-score [15]	composite z-score [16]	composite z-score [17]	composite z-score [18]	composite z-score [19]	composite z-score [20]
C=CCOC(=O)[C@H]1[C@@H]2C(=O)O[C@@H](c3ccccc3)[C@@H](c3ccccc3)N2[C@@H](c2ccc(OCCOC(=O)[C@H]3C[C@H]4C(=O)N[C@@H](CCCCN(C)C)C(=O)N4[C@H]3c3ccc(O)cc3)cc2)[C@]12C(=O)Nc1ccc(I)cc12	1.72	0.193	0.289	0.426 (inactive)	1.31	1.32	0.741	1.41	0.849	1.29	1.4	-0.151	1.21	0.536	-0.62	0.114	0.275	1.14	1.64	0.864
CC(C)C[C@@H]1NC(=O)[C@H](C(C)C)NC(=O)[C@@]23C(=O)N[C@@H](Cc4ccccc4)C2[C@H](C)[C@@]2(C)O[C@H]2C3/C=C/CC/C=C/CNC1=O (stereo not given in full)	0.26	-0.189	-0.263	-0.76 (inactive)	1.16	0.94	0.467	1.37	0.384	1.35	1.35	-1.41	0.413	-0.245	-0.736	-0.117	-0.283	-0.397	0.268	0.705
CN(C)CCCC[C@@H]1NC(=O)[C@H]2C[C@@H](C(=O)NCCCCCCN)[C@@H](c3ccc(O)cc3)N2C1=O	0.436	1.6	1.07	-0.193 (inactive)	1.52	1.29	0.247	1.41	0.644	1.17	1.23	0.251	1.48	1.67	0.921	0.257	0.109	1.59	1.74	2.75
C[N+](C)(C)CCCCNC(=O)[C@H]1C[C@H]2C(=O)N3CCC[C@H]3C(=O)N2[C@H]1c1cccc(OCCO)c1	0.501	0.0086	0.314	0.717 (inactive)	0.489	-0.415	-0.142	1.14	1.32	1.08	-1.09	-0.884	0.766	-0.858	1.03	-0.0721	0.0141	0.0043	0.854	-0.912
CC(C)N1C(=O)c2ccccc2[C@](C)(C(=O)NCCN2CCOCC2)[C@@H]1c1ccc(CO)cc1	0.24	-0.0879	0.987	0.0672 (inactive)	-0.499	-0.608	-1.13	-0.115	-0.75	0.503	0.416	-0.366	-1.03	-0.454	0.23	-0.139	-0.206	-0.213	0.143	0.0722
NC(=O)NCC#Cc1ccc2c(c1)[C@]1(C(=O)N2)[C@H](C(N)=O)[C@H]2C(=O)O[C@H](c3ccccc3)[C@H](c3ccccc3)N2[C@@H]1c1ccc(O)cc1	1.51	-0.912	-0.142	-0.712 (inactive)	0.353	-0.348	-0.858	-0.0676	-1.27	0.778	0.502	0.408	-1.13	0.721	0.562	0.726	0.42	2.39	3.44	2.12
O=C1C[C@@](C(=O)NCCN2CCOCC2)(c2ccc([N+](=O)[O-])cc2)[C@@H](c2ccc(CO)cc2)N1CC12CC3CC(CC(C3)C1)C2	0.866	0.104	0.638	2.36 (inactive)	1.22	1.32	0.86	1.3	0.912	0.403	1.47	-3.14	0.745	1.06	-0.0933	-0.0445	-0.16	-0.377	0.651	1.7
COC(=O)[C@@]1(Cc2ccc(OC)cc2)[C@H]2c3cc(C(=O)N(C)C)n(Cc4ccc(S(C)(=O)=O)cc4)c3C[C@H]2CN1C(=O)c1ccccc1	1.29	0.511	0.573	-0.109 (inactive)	-0.0911	0.904	-0.0743	1.08	0.0527	1.16	1.41	-1.63	-0.0612	1.36	0.798	-0.242	-0.405	-0.21	1.28	-0.0416
[N-]=[N+]=NCc1ccccc1C[C@]1(C(N)=O)COC(c2ccc(OCCCO)cc2)=N1	0.806	1.13	1.36	-1.52 (inactive)	0.23	0.812	-1.04	-0.0511	-0.2	0.636	0.202	-0.17	-0.993	2.01	1.2	-0.0286	-0.0441	-0.169	2.59	1.58
CN(C)C(=O)[C@@]1(CCS(=O)(=O)c2ccccc2)COC(c2ccc(OCCCO)cc2)=N1	0.656	0.476	0.977	-0.824 (inactive)	0.314	0.476	0.0041	-0.448	-0.471	1.04	1.31	-2.25	0.149	0.614	-0.429	-0.154	0.414	-0.288	2.75	0.301
CC(C)[Si]1(C(C)C)O[C@@H](c2ccccc2)c2cc(-c3ccc(-c4ccc(Cl)c(Cl)c4)o3)nc(-c3ccccc3)c21	0.735	0.0699	0.234	0.115 (inactive)	0.353	-0.514	0.0831	0.0331	-0.172	0.756	-0.342	-1.55	-0.115	0.487	0.0017	-0.137	-0.138	0.15	-0.101	0.575
